PP1 counter = PP1-alpha phosphatase inhibitors, primary screen, counter-screen for PP5 inhibitor project, biochemical, fluorescence, OMFP substrate, single point. purified PP1alpha. AID 2235, 2010. Serine/threonine-protein phosphatase PP1-alpha catalytic subunit (Homo sapiens), P62136. inhibition, % at 6.7 µM. 320,000 compounds, 0.9% hits;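 active = inhibition above the mean inhibition of all tested compounds plus 3 SD, computed separately for each screening campaign, cut at about 15% in these data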
SKKanGAS inh = S. pyogenes SKKanGAS growth inhibitors in kanamycin, primary screen, streptokinase expression inhibitor project, SKKanGAS strain, BacTiter-Glo luminescence; AID 1662, 2009; 300,000 compounds, 1.3% hits; 6 h; inhibition, % at 7.5 µM;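 active = mean replicate score, as percent of positive control median, at least 50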;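 note: strain carries kanamycin resistance gene driven by streptokinase promoter and grows in 40 µg/ml kanamycin; loss of luminescence reflects streptokinase promoter inhibition or plain growth inhibition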
IDE cell inh = human IDE inhibitors in live cells, primary screen, fluorescence polarization, HEK cells, FAbetaB substrate | FAbetaB cleavage | inhibition, % at 5.59 µM | 320,000 compounds, 0.41% hits | AID 434962, 2010;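 active = percent inhibition above the average of all tested compounds plus 3 SD, set per screening campaign, cut at about 16% in these data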;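 note: IDE supplied by intact live HEK cells; FP after avidin binding of uncleaved biotin substrate so inhibition keeps polarization high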
PP5 primary = PP5 phosphatase inhibitors, primary screen, biochemical, fluorescence. Serine/threonine-protein phosphatase 5 (Homo sapiens), P53041. 320,000 compounds, 0.18% hits. inhibition, % at 6.7 µM. purified PP5c, OMFP substrate fluorescence;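 active = inhibition above the campaign's mean inhibition across all tested compounds plus 3 SD, cut at about 9.5% in these data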
Target sequence (P53041 whole entry, looked up): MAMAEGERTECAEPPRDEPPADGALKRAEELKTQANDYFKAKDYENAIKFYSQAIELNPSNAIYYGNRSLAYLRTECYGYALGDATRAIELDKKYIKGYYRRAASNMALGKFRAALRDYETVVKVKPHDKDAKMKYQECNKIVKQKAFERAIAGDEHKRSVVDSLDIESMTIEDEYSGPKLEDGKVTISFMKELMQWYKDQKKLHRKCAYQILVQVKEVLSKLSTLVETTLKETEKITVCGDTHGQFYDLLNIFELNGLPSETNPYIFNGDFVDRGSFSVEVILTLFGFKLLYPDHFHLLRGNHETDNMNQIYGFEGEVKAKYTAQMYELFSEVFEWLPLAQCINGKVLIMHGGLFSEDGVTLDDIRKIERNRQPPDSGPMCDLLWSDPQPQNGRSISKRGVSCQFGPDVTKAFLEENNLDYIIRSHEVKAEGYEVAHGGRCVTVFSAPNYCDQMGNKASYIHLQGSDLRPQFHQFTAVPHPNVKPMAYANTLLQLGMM
Granule exo inh = LAMP-1 surface exposure blockers, TALL-104 cells – cell-based, flow cytometry, MLPCN library, primary screen. TALL-104 LAMP-1 surface exposure; cells stimulated with thapsigargin and PMA. inhibition, % at 10 µM. 360,000 compounds, 0.66% hits. AID 651702, 2012;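 active = inhibition above about 55%, limit read from the data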
IDE cell activ = human IDE activators in live cells, primary screen, fluorescence polarization, HEK cells, FAbeta-B substrate; FAbeta-B cleavage; 0% vehicle, 100% cell-free pure enzyme wells; Insulin-degrading enzyme (Homo sapiens), P14735; 340,000 compounds, 0.073% hits; activation, % at 5.96 µM;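 active = activation above the mean of all tested compounds plus 3 SD, set per screening campaign, cut at about 17% in these data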
PP1 inh confirm = PP1 phosphatase inhibitors, confirmation, biochemical, fluorescence, OMFP substrate, triplicate; inhibition, % at 6.7 µM; 1,900 compounds, 52% hits; purified PP1alpha; AID 2358, 2010; shares compounds with PP1 counter;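 active = mean PP1 inhibition above a set limit taken from the earlier primary screen, cut at about 15% in these data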
PP5 counter = PP5 phosphatase inhibition by PP1 hits, confirmation, counter-screen for PP1 inhibitor project, biochemical, fluorescence, triplicate | shares compounds with PP1 counter | purified PP5c, OMFP fluorescence | inhibition, % at 6.7 µM | 1,900 compounds, 4% hits;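 active = mean PP5 inhibition over triplicate wells above about 9.5% taken from the earlier PP1 screen, limit read from the data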
A number is an active result; – = inactive; · = no result given. An excerpt weighted towards active compounds, which were near 2.8% of everything screened.

SMILES	PP1 counter	SKKanGAS inh	IDE cell inh	PP5 primary	Granule exo inh	IDE cell activ	PP1 inh confirm	PP5 counter
CCOC(=O)c1cnc(-n2nc(C)cc2C)nc1NC1CCCC1	22	97	–	–	–	–	27	–
CCc1nnc(NS(=O)(=O)c2ccc(NC(=S)NC(=O)/C=C/c3ccc(C(C)C)cc3)cc2)s1	26	87	–	–	90	–	32	–
CC(=O)NC(Cc1c[nH]c2ccccc12)C(=O)OCC(=O)N1CCN(S(=O)(=O)c2ccc(Cl)cc2)CC1 (stereo not given)	·	·	·	·	–	–	·	·
Cc1ccc(Cn2c(C)c(C(=O)NCc3cccs3)sc2=O)cc1	·	·	·	·	–	·	·	·
O=C(CN1C(=O)NC2(CCCC2)C1=O)OCCOc1cccc(Cl)c1	18	–	–	–	–	–	–	–
c1cc2c3c(cccc3c1)NC1(CCCCC1)N2	26	–	–	–	–	–	–	18
Cc1ccc(OCc2nc3ccccc3n2C(C(=O)NC(C)(C)C)c2ccncc2)cc1 (stereo not given)	·	·	·	·	–	·	·	·
Cc1ccc(S(=O)(=O)c2nnn3c2nc(NC2CCN(Cc4ccccc4)CC2)c2ccccc23)cc1C	21	–	–	–	–	–	–	–
COC(=O)CCC(=O)OC1(C)C(=O)C2=CN(C3CCCC3)C(c3ccc(OC)cc3)=CC2=C(Br)C1=O (stereo not given)	17	–	–	9.7	–	–	–	35
Cc1ccc2nc(/N=C(\N)NC(=O)NC3CCCCC3)nc(C)c2c1	22	53	–	–	–	·	33	–
COc1cc(OC)cc(C(=O)NNC(=O)c2ccc3c(c2)OCCO3)c1	·	·	–	·	–	–	·	·
NC(=O)/C(=N\OC(=O)c1ccco1)c1nc(-c2ccc(Br)cc2)cs1	27	–	–	–	–	–	–	–
COCCCNC(=S)N1CCCN(c2nc3cc(C)c(C)cc3cc2C#N)CC1	–	–	–	–	–	–	·	·
c1ccc(CCNc2nc(-c3ccccn3)nc3ccccc23)cc1	29	113	–	–	–	–	50	–
Cc1ccc(N=C2NC(=O)CS2)cc1C	–	–	–	–	–	–	·	·
CN(CC(=O)Nc1cccc(F)c1)C(=O)c1cccc(S(=O)(=O)N2CC3(C)CC2CC(C)(C)C3)c1 (stereo not given)	–	–	–	–	–	–	·	·
O=C(CCSC1=NCCCN1)c1ccc(F)cc1	·	·	·	·	–	–	·	·
Cc1ccc(NC(=O)Cn2nc(-c3ccccc3)nc2-c2ccccc2)c(C)c1	–	–	–	–	–	–	·	·
CC(C)NC(=O)c1ccc2c(c1)N(Cc1ccccc1)C(=O)C(C)(C)O2	·	–	·	·	–	–	·	·
Fc1cccc(NCCc2c[nH]c3ccccc23)n1	–	–	–	–	–	–	·	·
CC(=O)Nc1nonc1NC(C)=O	–	–	–	–	–	–	·	·
O=C(NCCc1ccccc1)/C(=C\c1ccc([N+](=O)[O-])cc1)NC(=O)c1ccc(Br)cc1	18	–	–	–	–	–	22	–
O=c1c(Cl)c(N/N=C/c2ccc(Br)cc2)cnn1-c1ccccc1	24	–	–	–	–	–	22	–
CCCCCCCCCCOC(=O)Cn1c(COc2ccccc2OC)[n+](C)c2ccccc21	34	75	–	–	89	–	–	–
CC(Oc1cccc(Cl)c1)C(=O)Nc1ccccc1C(=O)N1CCCCC1 (stereo not given)	–	–	–	–	–	–	·	·
